Source: PubChem BioAssay (several laboratories)
Most compounds without a hit are left out; they make up all but 3.3% or so of the library.
eIF4E-4G inh – inhibitors of eIF4E and eIF4G interaction in translation initiation | P63073+Q04637 | TR-FRET eIF4E-eIF4GI(517-606) binding, 2 h | inhibition, % at 21.7 µM | 0.37% of 220,000 active | AID 782;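 further: 0% = full FRET control wells and 100% = background wells lacking eIF4GI fragment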
Target sequence (P63073 whole entry, looked up, the tested form may be a part): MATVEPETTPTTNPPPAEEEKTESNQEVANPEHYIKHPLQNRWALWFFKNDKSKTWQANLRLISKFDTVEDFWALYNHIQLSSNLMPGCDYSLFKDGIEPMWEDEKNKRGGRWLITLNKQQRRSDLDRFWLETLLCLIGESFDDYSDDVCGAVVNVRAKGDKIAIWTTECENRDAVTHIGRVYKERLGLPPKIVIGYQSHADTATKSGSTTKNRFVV
Target sequence (Q04637 whole entry, looked up, the tested form may be a part): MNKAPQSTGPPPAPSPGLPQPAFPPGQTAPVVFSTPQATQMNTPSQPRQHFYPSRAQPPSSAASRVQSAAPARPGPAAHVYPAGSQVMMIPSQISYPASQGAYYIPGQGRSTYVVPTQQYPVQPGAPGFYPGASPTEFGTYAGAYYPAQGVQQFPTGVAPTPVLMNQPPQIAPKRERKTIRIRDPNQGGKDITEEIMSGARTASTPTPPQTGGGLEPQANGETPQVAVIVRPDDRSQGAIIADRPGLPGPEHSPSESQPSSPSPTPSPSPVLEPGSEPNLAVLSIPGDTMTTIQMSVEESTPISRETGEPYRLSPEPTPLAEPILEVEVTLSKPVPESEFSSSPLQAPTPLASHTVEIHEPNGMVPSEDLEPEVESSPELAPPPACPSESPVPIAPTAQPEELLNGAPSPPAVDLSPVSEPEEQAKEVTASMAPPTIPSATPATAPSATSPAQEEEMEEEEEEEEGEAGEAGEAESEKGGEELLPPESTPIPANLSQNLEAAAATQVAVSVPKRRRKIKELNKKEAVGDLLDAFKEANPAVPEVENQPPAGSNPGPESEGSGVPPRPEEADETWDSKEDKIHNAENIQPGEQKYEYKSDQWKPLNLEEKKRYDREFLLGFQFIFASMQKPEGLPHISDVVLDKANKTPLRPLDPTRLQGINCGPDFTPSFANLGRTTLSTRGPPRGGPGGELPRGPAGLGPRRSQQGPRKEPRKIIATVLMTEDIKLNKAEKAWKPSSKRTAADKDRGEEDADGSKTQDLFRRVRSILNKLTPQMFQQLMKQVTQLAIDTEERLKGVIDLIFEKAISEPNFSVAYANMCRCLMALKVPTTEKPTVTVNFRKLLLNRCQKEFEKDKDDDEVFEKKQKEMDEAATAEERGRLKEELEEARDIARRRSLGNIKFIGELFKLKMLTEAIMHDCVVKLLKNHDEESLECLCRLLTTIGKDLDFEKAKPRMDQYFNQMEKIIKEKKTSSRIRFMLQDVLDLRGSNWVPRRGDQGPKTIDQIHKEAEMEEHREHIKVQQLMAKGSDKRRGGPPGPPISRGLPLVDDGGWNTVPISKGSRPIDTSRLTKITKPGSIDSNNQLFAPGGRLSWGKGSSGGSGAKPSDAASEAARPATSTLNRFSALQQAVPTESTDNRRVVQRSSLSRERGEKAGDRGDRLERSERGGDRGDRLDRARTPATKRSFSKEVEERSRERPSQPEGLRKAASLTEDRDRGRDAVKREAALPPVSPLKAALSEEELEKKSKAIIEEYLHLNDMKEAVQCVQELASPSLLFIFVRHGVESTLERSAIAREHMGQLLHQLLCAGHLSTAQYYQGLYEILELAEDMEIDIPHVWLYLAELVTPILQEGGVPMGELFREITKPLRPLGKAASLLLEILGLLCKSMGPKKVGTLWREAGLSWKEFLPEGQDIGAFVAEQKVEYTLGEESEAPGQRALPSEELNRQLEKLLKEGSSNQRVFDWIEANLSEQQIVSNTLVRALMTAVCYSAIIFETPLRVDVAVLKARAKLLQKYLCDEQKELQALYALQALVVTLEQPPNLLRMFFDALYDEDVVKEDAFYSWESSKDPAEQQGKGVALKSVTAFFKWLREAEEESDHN
Mcl1-Bid inh – disrupts binding of human Mcl-1 to Bid peptide | 0.97% of 220,000 active | Q07820 | TR-FRET Mcl-1/Bid-Dy647 peptide binding, 1536-well | inhibition, % at 21.7 µM;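 active means compounds that cut the binding signal by more than half at the single screening dose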;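 further: His-tagged Mcl-1 with europium anti-His antibody binding Bid BH3 peptide; 0% = Mcl-1 plus peptide wells and 100% = peptide-only wells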
Bim-Mcl-1 – disrupts Bim peptide binding to human Mcl-1; Bead-based flow cytometry, Bim peptide-Mcl-1 binding; 0.1% of 190,000 active; Q07820; AID 1009; inhibition, % at 10 µM; in the data active means inhibition above about 40%;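 further: 0% = no compound tracer wells and 100% = peptide blocker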
Mcl1-Noxa inh – Mcl-1/Noxa interaction inhibition; Q07820; TR-FRET Mcl-1/Noxa peptide binding, 2 h; inhibition, % at 21.7 µM; 1.5% of 220,000 active; AID 1022;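 active means compounds that cut the protein-peptide binding signal by more than 50% relative to plate controls in a single-dose test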;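 further: His-tagged Mcl-1 with rhodamine Noxa BH3 peptide and terbium anti-His antibody; 0% = Mcl-1 plus Noxa peptide wells and 100% = peptide-only wells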
14-3-3 Bad PPI – disrupts binding of bovine 14-3-3 zeta to phospho-Bad peptide. inhibition, % at 21.7 µM. 0.71% of 220,000 active. TR-FRET 14-3-3zeta/Dy647-pBad peptide displacement, 1 h;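 active means inhibition above about 70%, limit read from the data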;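 further: 0% = full 14-3-3 plus peptide FRET controls and 100% = background without 14-3-3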
NCF1 inh – blocks human p47phox regulatory protein of NADPH oxidases; P14598; p47phox/p22phox peptide binding, fluorescence polarization, 2 h; inhibition, % at 24.7 µM; 0.53% of 220,000 active;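 further: 0% = p47phox with labelled peptide and 100% = labelled peptide alone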
An asterisk follows results filed as active; / = not tested or not shown; [ ] = remark or other dose.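 How the source made its calls, unless noted: active means inhibition above about 30% (limit read from the data); inactive means the rest.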

SMILES	eIF4E-4G inh	Mcl1-Bid inh	Bim-Mcl-1	Mcl1-Noxa inh	14-3-3 Bad PPI	NCF1 inh
CNS(=O)(=O)c1cccc(C(=O)OCC(=O)N2CCc3ccccc3C2)c1	-1	-4	0	23	4	30*
CCSC(=O)NC1CCCCC1	-2	-9	/	-4	1	-13
O=C(CNc1ccccc1)N/N=C/c1c[nH]c2ccccc12	3	-30	-7	9	5	-1
CCCCC(CC)CNC(=O)C1CC=CCC1C(=O)O (centres undefined)	11	-16	-2	13	2	-13
O=C(NCc1ccccc1)c1ccc2c(=O)[nH]c3c(C(=O)NCC4CCCO4)sc(=S)n3c2c1 (centres undefined)	6	-35	0	64*	-17	-39
CCOc1ccc2oc(C(=O)OC(C(=O)NC(N)=O)C(C)C)c(C)c2c1 (centres undefined)	-1	-29	/	9	6	-10
O=c1c2ccccc2nc2n1C(CBr)CN2 (centres undefined)	-6	-35	/	-4	-2	-4
N#CC1=C(N)Oc2c(oc(CO)cc2=O)C1c1ccccc1[N+](=O)[O-] (centres undefined)	6	-36	/	-22	2	-10
CC(=O)Nc1sc(N/N=C\c2ccc(O)cc2)nc1-c1cccs1	1	-71	/	104*	4	-10
Cc1cc(C)c(C)c(C(=O)CSc2nnc(C)c(=O)[nH]2)c1C	-3	-29	-1	-7	6	-2
COc1ccc(/C=N/NS(=O)(=O)c2ccc(C)cc2)cc1OC(=O)c1ccccc1	0	-19	4	-12	1	-10
COc1cc(SC)ccc1C(=O)NCc1ccc(C)cc1	-7	-21	-6	5	14	-4
CC(=O)OC[C@H]1O[C@@H](n2ncc(=O)[nH]c2=O)[C@H](OC(C)=O)[C@@H]1OC(C)=O	0	0	0	10	71*	-2
OCC(CO)(CO)NC(=S)Nc1cc(Cl)cc(Cl)c1	97*	-37	/	0	-1	3
O=[N+]([O-])/C=C\c1ccc(N2CCCC2)c(F)c1	3	5	0	25	-7	36*
COc1ccc(CCn2c(=N)c(C(=O)NCc3ccco3)cc3c(=O)n4ccccc4nc32)cc1	3	0	2	68*	1	22
O=C(CC1Sc2ccccc2NC1=O)OCc1cc(=O)oc2cc(O)ccc12 (centres undefined)	15	-96	-2	95*	-15	-60
c1ccc(-c2nc3ccccc3c3nncn23)cc1	0	-7	0	1	10	35*
O=c1c2ccccc2sn1-c1nccs1	68*	-56	-1	23	-28	104*
CCCc1ccc(OCc2nc(-c3ccc(NC(=O)c4cccs4)cc3)no2)cc1	-1	-3	6	3	-1	-11
Cc1ccccc1NC1=NCC(c2ccc([N+](=O)[O-])cc2)S1 (centres undefined)	1	-5	-1	11	-5	10
CC(C)c1nnc(NC(=O)c2cccc(NC(=O)C(F)(F)F)c2)s1	2	-7	-2	16	2	-1
COc1ccc(C(Nc2ccccn2)c2oc(CO)cc(=O)c2O)cc1 (centres undefined)	-5	43	-5	65*	4	12
COCc1cc(C)nc(OCC(=O)N/N=C/c2ccc(C)o2)c1C#N	-2	-6	1	19	7	5
Nc1ccc2c(c1)OC1(CCCCC1)O2	5	-59	-3	5	100*	45*
SMILES	eIF4E-4G inh	Mcl1-Bid inh	Bim-Mcl-1	Mcl1-Noxa inh	14-3-3 Bad PPI	NCF1 inh
CCc1cccc(C)c1NC(=O)C1CCN(C(=O)c2ccc([N+](=O)[O-])cc2)CC1	1	0	-5	6	1	0
CC(/C=N/n1c(-c2ccc(Cl)cc2)n[nH]c1=S)=C\c1ccco1	5	24	-3	64*	0	-1
CCNc1nc(NC(C)C)nc(Oc2ccc(=O)n(C)n2)n1	65*	0	-2	9	-6	/
Cc1ccc(C(=O)OC/C(O)=C(\C#N)c2nc3ccccc3[nH]2)cc1S(=O)(=O)N1CCOCC1	-5	-28	-2	-18	-2	-44
O=[N+]([O-])c1ccc(N=Cc2sc3ccccc3c2O)cc1	-3	23	-2	33	-5	-48
CCOc1ccc2nc(Cl)sc2c1	-3	-6	0	14	-5	7
CCOC(=O)C1(Cc2ccccc2)CCN(Cc2ccc3cc(NC(C)=O)ccc3n2)CC1	3	-16	-39	3	3	-10
NC(=O)C1CCN(C2=C(NS(=O)(=O)c3ccccc3)C(=O)c3ccccc3C2=O)CC1	-3	-19	/	-1	2	0
S=c1[nH]nc(-c2ccco2)n1/N=C/c1ccc(Cl)cc1	33*	-5	0	27	-9	26
COc1cc(S(=O)(=O)Nc2cccc(C)c2)ccc1NC(=O)c1ccncc1	-4	95*	-4	12	-1	-7
COc1cc(NC(=O)c2ccc3c(=O)n(Cc4ccco4)c(=S)[nH]c3c2)cc(OC)c1OC	-5	52*	-2	43	35	15
CNCc1ccccc1Sc1cc(O)ccc1O	48*[fluorescence artefact?]	40	-2	99*	57	5
Cc1cc(C)c(C)c(S(=O)(=O)N2CCN(CC(=O)NC(=O)NCc3ccccc3)CC2)c1C	0	-14	61*	-7	9	-7
CC(=O)OCCNc1cc(N2CCN(C)CC2)c2noc3c2c1C(=O)c1ccccc1-3	-7	-43	-2	33	-17	62*
COc1ccc(N=C(N)SCc2ccccn2)cc1	4	67*	-2	42	47	7
COC(=O)C1=C(C)N(C)C(=O)NC1c1cc2c(cc1[N+](=O)[O-])OCO2 (centres undefined)	4	-23	0	52*	1	-3
Cn1cnnc1SCc1ccc(C(=O)O)cc1	-2	9	2	25	-16	-5
COc1ccc(N(CC(=O)NCc2ccccc2)C(=O)Cn2nnc(-c3ccccc3F)n2)cc1OC	-1	-3	-2	-20	-2	/
O=[N+]([O-])c1ccc(/C=N/NC(=S)Nc2ccccc2C(F)(F)F)o1	-2	-15	-2	40	-7	6
CCN(CC)S(=O)(=O)c1cc(NC(=O)CNc2c(C)n(C)n(-c3ccccc3)c2=O)ccc1C	7	-22	0	1	3	-9
